A short description of assay [1]: Primary qHTS for small molecule stabilizers of the endoplasmic reticulum resident proteome: Secreted ER Calcium Modulated Protein (SERCaMP) assay (AID 1508630). The procedure, abridged: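 The SH-SY5Y reporter protocol was run at 3 concentrations up to 38.3 uM (primary) or 11 concentrations (follow-up): 16 h compound, 100 nM thapsigargin for 4 h, then extracellular luciferase luminescence.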

A short description of assay [2]: A High-Content qHTS Against Drug Library for the Identification of Small Molecules that Inhibit DYT1 Early Onset Primary Dystonia-Associated Cell Pathology (AID 1645839; calls by dose curve; further: series mostly up to about 46 µM). The procedure, abridged:
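Induced EGFP-delE TorsinA cells are imaged after 48 h of compound treatment. Punctate fusion-protein distribution gives the %pathology value, while nuclei counts flag toxicity. Wild-type EGFP-hTOR1A cells define the normal pattern.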

The structures appear in SMILES notation. Inconclusive results are not listed. A call without a number means that no potency is given here. The source made the active and inactive calls. Unless noted, the call rests on the fitted dose curve; in most records, active means well fitted inhibition curve with a large enough effect; inconclusive means small, poorly fitted or top-dose-only effect; inactive means no such curve, though single readings can be large or run the other way.

As for `CCCCCCCCCCCCCCCC(=O)NCC(COP(=O)([O-])OCC[N+](C)(C)C)OCC` (centres undefined), in assay [1], the Potency result is “inactive”.

On to `O=[N+]([O-])c1ccc2c(c1)S(=O)(=O)C=C2`, for which the Potency entry in assay [1] is “inactive”.

`Cc1ccccc1CNc1ncnc2c1ncn2C1OC(CO)C(O)C1O` (centres undefined): the Potency result in assay [1] is “inactive”.

For the compound `CCCCCCCCCCCCCCCCCC(=O)NCC(COP(=O)([O-])OCC[N+](C)(C)C)OCC` (centres undefined), the Potency entry in assay [1] was “inactive”.

In the case of `CN1CCC[C@H]1c1cccnc1`, the Potency result in assay [1] is “inactive”.

With `CN(C)CCCO[C@@H]1[C@H]2OC(C)(C)O[C@H]2O[C@@H]1[C@H](O)CO`, the Potency result in assay [1] is “inactive”.

In the case of `Cc1ccc2c(n1)Oc1ccc(C(C)C(=O)OCC(=O)N(C)C)cc1C2` (centres undefined), the Potency result in assay [1] and in assay [2] was “inactive” throughout.

Turning to `COc1cc(OC)c(/C=C2/C(=O)Nc3ccccc32)c(OC)c1`, the Potency entry in assay [1] is “inactive”.

As for `C[N+](C)(CCCCCC[N+](C)(C)CCCN1C(=O)c2cccc3cccc(c23)C1=O)CCCN1C(=O)c2cccc3cccc(c23)C1=O`, the Potency result in assay [1] was “inactive”.

As to `CCc1c(C(=O)NCCc2ccc(N3CCCCC3)cc2)[nH]c2ccc(Cl)cc12`, the Potency entry in assay [1] was “inactive”.

Turning to `O=C(O)CC1CC(c2ccccc2)=NO1` (centres undefined), the Potency entry in assay [1] is “inactive”.

For the compound `O=C(O)[C@@H]1C[C@H](C(=O)O)N1`, in assay [1], the Potency result was “inactive”.

As for `NCCNC(=O)c1ncsc1-c1cccc(F)c1`, the Potency entry in assay [1] is “inactive”.

`O=C(O)/C=C/C(O)c1ccc(Cl)cc1` (centres undefined): in assay [1], the Potency result is “inactive”.

Regarding `Ic1ccc(N2CCN(Cc3c[nH]c4ncccc34)CC2)cc1`, the Potency entry in assay [1] was “inactive”.

For `CCCn1c(=O)c2[nH]c(-c3ccc(OCC(=O)NCCN)cc3)nc2n(CCC)c1=O`, the Potency result in assay [1] was “inactive”.

As to `CC1(C)C[C@@H]1C(=O)N/C(=C\CCCCSC[C@H](N)C(=O)O)C(=O)O`, in assay [1], the Potency entry is “inactive”.

Take `CO/S(=N\S(=O)(=O)c1ccc(Cl)cc1)c1ccc([N+](=O)[O-])cc1` (centres undefined): the Potency result in assay [1] is “inactive”.

Source of the values: PubChem BioAssay (NCATS).
